These results are taken from PubChem BioAssay.

Activity calls are given as the source filed them.

The target of one experiment is Torsin-1A-interacting protein 2 (Homo sapiens) (UniProt Q8NFQ8). The experiment is described as follows: small molecules binding lysate-expressed LULL1 – cell lysate, human LULL1 lysate, 635/667 nm fluorescence, primary screen (AID 1092).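 Also: probe is lysate of COS7 cells overexpressing human LULL1; score merges per-feature 667 nm fluorescence with signal-to-noise.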 To be noted: small-molecule microarray, hLULL1 lysate binding, 635 nm fluorescence; higher = more signal.
Torsin-1A-interacting protein 2 (Homo sapiens), sequence (Q8NFQ8 whole entry, looked up): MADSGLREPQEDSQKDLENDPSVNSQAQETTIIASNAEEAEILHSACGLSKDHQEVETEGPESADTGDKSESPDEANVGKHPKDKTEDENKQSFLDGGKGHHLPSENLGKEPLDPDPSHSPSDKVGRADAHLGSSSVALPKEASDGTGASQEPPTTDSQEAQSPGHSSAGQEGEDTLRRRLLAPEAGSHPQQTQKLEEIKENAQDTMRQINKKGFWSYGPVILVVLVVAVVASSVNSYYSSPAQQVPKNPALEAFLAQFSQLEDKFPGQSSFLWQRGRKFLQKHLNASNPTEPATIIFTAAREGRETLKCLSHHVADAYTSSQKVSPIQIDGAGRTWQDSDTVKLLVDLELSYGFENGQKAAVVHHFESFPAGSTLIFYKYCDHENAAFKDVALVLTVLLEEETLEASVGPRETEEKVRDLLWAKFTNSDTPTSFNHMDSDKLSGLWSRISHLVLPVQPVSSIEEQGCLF
`C=CCOC(=O)[C@H]1[C@@H]2C(=O)O[C@@H](c3ccccc3)[C@@H](c3ccccc3)N2[C@@H](c2ccc(OCCOC(=O)[C@@H]3C[C@@H]4C(=O)N[C@@H](CCCCN(C)C)C(=O)N4[C@@H]3c3ccc(O)cc3)cc2)[C@]12C(=O)Nc1ccccc12` displayed a composite z-score of 2.57.
In turn, `CCOC(=O)C1=CC[C@@H](c2ccccc2C(F)(F)F)N(S(=O)(=O)c2ccc(C)cc2)[C@H]1c1ccc(C#N)cc1` had a composite z-score of 2.56.
As for `CCCNC(=O)[C@@H]1c2ccccc2C(=O)N(C(C)C)[C@H]1c1ccc(CO)cc1`, the composite z-score turned out to be 0.618.

System in another experiment: not listed separately
The experiment in a line: optical density change of DRC41 E. coli – strain DRC41, OD650, 24 h, E. coli filamentation project, primary screen (AID 1093).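 Also: MC1000 strain lacking acrAB efflux and sulA so SOS filamentation is blocked; test concentration not given here.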 To be noted: E. coli DRC41 growth, higher = more signal, called active from +8 up or from −8 down.
Consider `C=C(/C(=C/C[C@H](OC(C)=O)c1ccccc1OCCO)c1cc(C(=O)OC)ccc1OC)C(C)C`, for which the z-score is 1.18 (inactive).
In the case of `C[N+](C)(C)CCCC[C@@H]1NC(=O)[C@H]2C[C@@H](C(=O)NCCCCCCN)[C@@H](c3ccc(O)cc3)N2C1=O`, the z-score was 0.766 (inactive).
As to `COc1ccccc1CN1C(=O)c2ccccc2[C@](Cc2ccccc2I)(C(=O)NCC(F)(F)F)[C@@H]1c1ccc(CO)cc1`, the z-score was -1.13 (inactive).
On to `O=C(NCc1ccccc1)[C@@H]1c2ccccc2C(=O)N(Cc2ccccc2C(F)(F)F)[C@H]1c1ccc(CO)cc1`, for which the z-score was 0.479 (inactive).
In the case of `COC(=O)[C@H](Cc1ccccc1)N1CC(/C=C/C2CC2)=C[C@H]1[C@H](O)Cc1ccccc1`, the z-score was -0.25 (inactive).
The same measure, in the same setting: for `CCOC(=O)C1=CC[C@@H](c2ccc(OCc3ccccc3)c(OC)c2)N(S(=O)(=O)c2ccc(C)cc2)[C@H]1c1ccc(SC)cc1` the value was -0.628 (inactive).
Turning to `COc1cccc(/C=C/C=O)c1`, the z-score was -0.283 (inactive).
Same read-out and setting: the same measure for `CC(=O)NCCCC[C@@H]1NC(=O)[C@H]2C[C@@H](C(=O)NCCCC[N+](C)(C)C)[C@@H](c3cccc(OCCO)c3)N2C1=O`: 1.08 (inactive).
Turning to `O=C1C2C=CC(C(O)c3ccccc3)N(Nc3ccccc3F)C2C(=O)N1c1ccccc1` (stereo not drawn), the z-score is -0.106 (inactive).
Regarding `CCOC(=O)C[C@H]1[C@H](OC(=O)c2ccccc2-c2ccccc2)[C@@H](NC(=O)c2ccc(-c3ccccc3)cc2)c2cc(OCCCO)ccc2N1C(=O)c1ccc2ccccc2n1`, the z-score is -0.75 (inactive).
Same read-out and setting: the same measure for `CO[C@]12C=C(Br)[C@@H](C[C@@H]1c1cccc(C)c1)[C@@]1(CO1)C2=O`: -0.0461 (inactive).
With `[N-]=[N+]=Nc1ccccc1[C@@H]1OC(c2ccc(OCCCO)cc2)=N[C@]1(Cc1ccccc1)C(=O)NCC(O)CO` (stereo partly drawn), the z-score was 1.05 (inactive).
`COc1ccc([Si](C)(C)[C@@H]2[C@@H](CCn3cc([C@H](O)c4ccccc4)nn3)O[C@]3(C(=O)N(Cc4ccc(N5CCC5=O)cc4)c4ccccc43)[C@H]2C)cc1`: the z-score was 0.705 (inactive).
`C=CCC(OC(C)=O)[C@@H]1[C@@H](N(Cc2ccc(-c3cccc(C(F)(F)F)c3)o2)C(=O)c2ccc(C)cc2)c2cc(OCCCO)ccc2N1C(=O)c1ccc2ccccc2c1` (stereo partly drawn): the z-score was 1.14 (inactive).
As to `C=CCC(OC(C)=O)[C@@H]1[C@@H](N(Cc2cccc3ccccc23)C(=O)Cc2ccc(F)cc2)c2cc(OCCCO)ccc2N1C(=O)c1ccc2ccccc2n1` (stereo partly drawn), the z-score was 0.265 (inactive).
As for `C[C@H]1NC(=O)[C@@]23C(=O)N[C@@H](Cc4ccccc4)C2[C@H](C)[C@@]2(C)O[C@H]2C3/C=C/C/C=C\CNC(=O)[C@H](Cc2ccccc2)NC1=O` (stereo partly drawn), the z-score was -0.225 (inactive).
In the case of `CCCCCCCCCCC(O)C1C=CC2C(=O)N(C)C(=O)C2N1Nc1ccc([N+](=O)[O-])cc1[N+](=O)[O-]` (stereo not drawn), the z-score is -1.68 (inactive).
On the same count and under the same terms, the same measure for `NCCCCCCNC(=O)[C@@H]1C[C@@H]2C(=O)N[C@@H](CCCCN)C(=O)N2[C@@H]1c1cccc(OCCO)c1`: 0.398 (inactive); for `N#Cc1ccc(C(O)C2C=CC3C(=O)N(c4ccccc4)C(=O)C3N2Nc2ccccc2)cc1` (stereo not drawn): 0.445 (inactive).
`CC1=C([C@H](O)CCc2ccccc2)[C@H](CO)[C@@H]2C(=O)N(C)C(=O)[C@@H]2C1`: the z-score is 1.3 (inactive).
`CCOC(=O)C1=CC[C@@H](c2cccc(Cl)c2)N(S(=O)(=O)c2ccc(C)cc2)C1`: the z-score was -0.363 (inactive).
With `COCCOC(=O)N1C(=O)[C@@]2(c3cc(C#Cc4ccc(OC)cc4)ccc31)[C@H](C(=O)Nc1nc3ccccc3s1)[C@H]1C(=O)O[C@H](c3ccccc3)[C@H](c3ccccc3)N1[C@@H]2c1ccc(O)cc1`, the z-score is 1.57 (inactive).
On the same count and under the same terms, the same measure for `COc1ccc(C#Cc2ccc3c(c2)[C@]2(C(=O)N3)[C@H](c3ccc(O)cc3)N3[C@H](c4ccccc4)[C@H](c4ccccc4)OC(=O)[C@H]3[C@@H]2C(=O)O)cc1`: 1.43 (inactive); for `CC(C)C[C@@H]1NC(=O)[C@@H]2C[C@H](C(=O)NCCCCCN)[C@H](c3ccc(O)cc3)N2C1=O`: -0.687 (inactive); for `CN1C(=O)C2C=CC(C(O)c3ccc(F)cc3)N(Nc3ccccc3)C2C1=O` (stereo not drawn): -1.2 (inactive).
Regarding `CCC[C@@H]1C[C@@]1(CCC)[C@@H](NC(=O)OCc1ccccc1)c1ccc(-c2ccccc2)cc1`, the z-score was 0.0945 (inactive).
For the compound `COc1ccc(NC(=O)O[C@H]2[C@H](OC(=O)Nc3ccccc3)[C@H](OC(=O)Nc3ccccc3)[C@@H](OC)O[C@@H]2CO)cc1`, the z-score is -0.873 (inactive).
On the same count and under the same terms, the same measure for `CC(C)[Si](C#C[Si](C(C)C)(C(C)C)C(C)C)(O[C@H](C)c1cn([C@H](CO)Cc2ccccc2)nn1)C(C)C`: 1.51 (inactive); for `[N-]=[N+]=NCc1ccccc1[C@@H]1OC(c2ccc(OCCCO)cc2)=N[C@]1(CCS(=O)(=O)c1ccccc1)C(=O)NCC(O)CO` (stereo partly drawn): 0.171 (inactive); for `CCC(CC)C(O)C1C=CC2C(=O)N(c3ccccc3)C(=O)C2N1Nc1ccc(C(C)C)cc1` (stereo not drawn): -0.63 (inactive).
`C=C(C)C1CCC(C(O)C2C=CC3C(=O)N(C)C(=O)C3N2N2CCCCC2)CC1` (stereo not drawn): the z-score is -0.867 (inactive).
The same measure, in the same setting: the same measure for `O=C1NC(=O)C2C1C=CC(C(O)c1cccc3ccccc13)N2Nc1ccc(Cl)cc1Cl` (stereo not drawn): -1.43 (inactive).
Turning to `C=CCOC(=O)[C@H]1[C@@H]2C(=O)O[C@@H](c3ccccc3)[C@@H](c3ccccc3)N2[C@@H](c2ccc(OCCOC(=O)[C@@H]3C[C@@H]4C(=O)N[C@@H](CCCCN(C)C)C(=O)N4[C@@H]3c3ccc(O)cc3)cc2)[C@]12C(=O)Nc1ccccc12`, the z-score was -1.6 (inactive).
In the case of `CCOC(=O)C1=CC[C@@H](c2ccccc2C(F)(F)F)N(S(=O)(=O)c2ccc(C)cc2)[C@H]1c1ccc(C#N)cc1`, the z-score was -0.156 (inactive).
Still for that read-out and setting: for `CCCNC(=O)[C@@H]1c2ccccc2C(=O)N(C(C)C)[C@H]1c1ccc(CO)cc1` the value was 0.924 (inactive).
